Each structure is given as a SMILES string. For some assays here: Entries with a potency or affinity are not part of this list. Active and inactive are the calls of the source. Unless noted, no rule for the calls is given here.

A short description of assay [1]: liver-stage malaria parasite load reduction – cell-based, known kinase inhibitor set, luminescence, hepatoma host viability (AID 624392).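 Also: infected cells incubated roughly two days before readout.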 The following applies: Plasmodium liver stage in hepatoma cells, luciferase luminescence, concentration not given here; liver cell % of control: measured here: host liver cell viability; parasite % of control: stronger effect = lower value.

Assay [2] can be described thus: altered dexamethasone sensitivity, NF-kB reporter, cell-based, luciferase, IL-1B stimulus (AID 624486).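 As to percent of negative control (+Dex): 100% = mean signal of vehicle control wells on the plate.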 The following applies: IL-1B + dexamethasone, luminescence; percent of negative control (+Dex): actives lie on both sides, concentration not given here; z-score: measured here: IL-1B alone, no Dex.
For assay [3], the target named is Cellular tumor antigen p53 (Homo sapiens) (UniProt P04637). Kind of assay: GFP-p53 level modulators in HPV16+ cells – imaging, known kinase inhibitor set, EGFP/DsRed ratio (AID 1053116).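 Also: cells exposed to compounds for 24 h at 37 °C before reading.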 Conditions: GFP-p53 stability, stronger effect = higher value; EGFP object count: measured here: GFP-p53 positive objects count.
Assay [4] is described as follows: inducers of IRF3 signaling, differentiated THP-1 – cell-based, PMA-stimulated THP-1, luminescence (AID 1053176). Conditions: PMA-differentiated THP-1, IRF3 reporter luminescence; stronger effect = higher value.
A short description of assay [5]: C. elegans survival during P. aeruginosa infection – whole organism (AID 651566).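 Also: tested at 14 µM; sign flipped so higher z means a lower ratio.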 The following applies: C. elegans killed by P. aeruginosa, survival ratio.
Assay [6] in a line: pro-inflammatory signaling induction in mouse macrophages – cell-based, murine, luminescence (AID 652131). Conditions: murine macrophage pro-inflammatory reporter, stronger effect = higher value.
Assay [7] in a line: MELAS cybrid and Rieske KO viability enhancers – cell-based, MELAS cybrids, Rieske KO mouse fibroblasts, CellTiter-Glo, primary screen (AID 1508586;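 active = mean z-score across replicates of 1.96 or higher in either the MELAS or the Rieske mutant cell line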;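 also: z relative to plate mean and SD of compound and empty wells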). Conditions: low glucose.
The nature of assay [8]: antimalarial activity against Dd2 strain (AID 2302;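 active = growth inhibition above 50% at the single 2 µM test dose, taken to imply half-maximal potency below 2 µM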;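 also: 0% = DMSO untreated growth and 100% = chloroquine plus artemisinin killed control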). Conditions: P. falciparum Dd2 in RBCs, LDH growth readout, 72 h; at 2 µM; stronger effect = higher value.
Assay [9] can be described thus: human hepatoma cell viability loss – ATP luminescence, cytotoxicity control for P. falciparum antimalarial project, primary screen (AID 2303;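 active = inhibition above 50%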;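 also: 0% = DMSO wells and 100% = digitonin-killed cells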). Conditions: HepG2 viability, 24-48 h, at 10 µM, stronger effect = higher value.
For assay [10], the target named is L-lactate dehydrogenase (Plasmodium falciparum (isolate CDC / Honduras)) (UniProt Q27743). Kind of assay: PfLDH activity inhibition – cell lysate, 3D7 strain, counter-screen for P. falciparum growth inhibition project (AID 2304).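 Also: 0% = vehicle and 100% = reference inhibitor.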 The following applies: P. falciparum 3D7 crude extract, LDH APAD/NBT absorbance; at 2 µM; stronger effect = higher value. In general terms: A counterscreen serves to expose hits that act by an unwanted route or on another target.

A short description of assay [11]: inhibition of 3D7 malaria parasite growth – strain 3D7 (AID 2306).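 Also: 0% = DMSO wells and 100% = chloroquine plus artemisinin control wells.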 Conditions: P. falciparum 3D7 erythrocytic growth, LDH absorbance, 72 h; at 2 µM; stronger effect = higher value.
For assay [12], the target named is Calcium-dependent protein kinase 1 (Plasmodium falciparum (isolate 3D7)) (UniProt P62344). Kind of assay: PfCDPK1 kinase inhibitors, biochemical, TCAMS library (AID 1159585; cut-off not given, nearly all actives have IC50 up to about 0.98 µM;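 also: inhibitors leave more ATP so luminescence rises with inhibition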). The following applies: recombinant PfCDPK1, Kinase-Glo ATP depletion luminescence. A general note: Kinase-Glo measures the ATP left after a reaction by luminescence.
Assay [13] has as its target Plasmodium falciparum protein kinase 6 (PK6, PF3D7_1337100) (UniProt Q8IDW1). Kind of assay: PfPK6 kinase inhibitors, biochemical, TCAMS library (AID 1159586). The following applies: recombinant PfPK6, Kinase-Glo ATP depletion luminescence.
Assay [14] addresses Protein kinase 7 (PK7), Plasmodium falciparum 3D7 (PF3D7_0213400) (UniProt Q7YTF7). Kind of assay: inhibition of Plasmodium PK7 catalytic activity – biochemical, TCAMS antimalarial set, Kinase-Glo luminescence (AID 1159587). The following applies: recombinant PfPK7, Kinase-Glo ATP depletion luminescence.
Assay [15] has as its target Calcium-dependent protein kinase 4 (Plasmodium falciparum (isolate 3D7)) (UniProt Q8IBS5). Kind of assay: PfCDPK4 kinase inhibitors, biochemical, TCAMS library (AID 1159588; cut-off not given, nearly all actives have IC50 up to about 0.91 µM). The following applies: recombinant PfCDPK4, Kinase-Glo ATP depletion luminescence.
The mark [16] stands for this setting: MELAS cybrid survival, CellTiter-Glo 48 h, stronger effect = higher value.
[17] abbreviates: Rieske KO mouse fibroblast survival, CellTiter-Glo 72 h.

Sequence of Cellular tumor antigen p53 (Homo sapiens) (P04637 whole entry, looked up): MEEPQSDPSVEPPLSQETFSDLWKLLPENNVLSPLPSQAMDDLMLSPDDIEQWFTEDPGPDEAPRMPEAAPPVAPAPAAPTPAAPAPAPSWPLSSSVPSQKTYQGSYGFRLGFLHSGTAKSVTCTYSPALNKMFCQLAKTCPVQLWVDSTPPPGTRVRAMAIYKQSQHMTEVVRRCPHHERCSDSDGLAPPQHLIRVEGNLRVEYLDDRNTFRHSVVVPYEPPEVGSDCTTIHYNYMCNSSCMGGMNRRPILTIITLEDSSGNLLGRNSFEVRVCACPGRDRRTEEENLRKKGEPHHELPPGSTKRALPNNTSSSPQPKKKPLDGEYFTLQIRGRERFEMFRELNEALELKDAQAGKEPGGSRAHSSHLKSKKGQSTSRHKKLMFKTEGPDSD
Sequence of Calcium-dependent protein kinase 1 (Plasmodium falciparum (isolate 3D7)) (P62344 whole entry, looked up): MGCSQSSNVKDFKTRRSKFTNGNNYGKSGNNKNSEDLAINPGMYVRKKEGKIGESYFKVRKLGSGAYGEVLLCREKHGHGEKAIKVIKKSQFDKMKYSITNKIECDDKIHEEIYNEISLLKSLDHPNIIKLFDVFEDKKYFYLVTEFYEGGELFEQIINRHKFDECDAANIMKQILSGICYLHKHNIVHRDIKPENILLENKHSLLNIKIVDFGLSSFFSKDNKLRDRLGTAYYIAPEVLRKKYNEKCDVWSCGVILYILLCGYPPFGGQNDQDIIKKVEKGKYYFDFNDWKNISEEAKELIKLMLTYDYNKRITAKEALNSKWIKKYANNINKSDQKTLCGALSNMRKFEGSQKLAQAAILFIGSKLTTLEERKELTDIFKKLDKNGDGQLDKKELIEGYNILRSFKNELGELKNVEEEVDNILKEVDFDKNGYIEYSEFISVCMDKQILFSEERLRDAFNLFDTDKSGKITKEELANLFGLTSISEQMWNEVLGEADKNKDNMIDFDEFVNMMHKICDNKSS
Sequence of Calcium-dependent protein kinase 4 (Plasmodium falciparum (isolate 3D7)) (Q8IBS5 whole entry, looked up): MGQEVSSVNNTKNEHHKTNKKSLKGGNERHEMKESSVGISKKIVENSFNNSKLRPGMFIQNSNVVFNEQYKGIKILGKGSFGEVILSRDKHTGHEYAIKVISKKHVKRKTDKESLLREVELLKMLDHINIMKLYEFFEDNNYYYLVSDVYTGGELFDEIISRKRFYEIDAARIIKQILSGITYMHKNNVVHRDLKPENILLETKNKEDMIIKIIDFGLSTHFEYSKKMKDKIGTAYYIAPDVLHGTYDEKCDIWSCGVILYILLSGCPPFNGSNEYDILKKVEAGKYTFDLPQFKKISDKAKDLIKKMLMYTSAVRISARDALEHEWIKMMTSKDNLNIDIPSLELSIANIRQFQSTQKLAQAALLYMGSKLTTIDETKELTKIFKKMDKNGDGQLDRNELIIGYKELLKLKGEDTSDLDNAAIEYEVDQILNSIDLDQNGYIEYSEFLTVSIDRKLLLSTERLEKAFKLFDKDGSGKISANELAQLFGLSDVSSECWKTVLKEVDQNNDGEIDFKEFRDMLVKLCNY
Sequence of L-lactate dehydrogenase (Plasmodium falciparum (isolate CDC / Honduras)) (Q27743 whole entry, looked up): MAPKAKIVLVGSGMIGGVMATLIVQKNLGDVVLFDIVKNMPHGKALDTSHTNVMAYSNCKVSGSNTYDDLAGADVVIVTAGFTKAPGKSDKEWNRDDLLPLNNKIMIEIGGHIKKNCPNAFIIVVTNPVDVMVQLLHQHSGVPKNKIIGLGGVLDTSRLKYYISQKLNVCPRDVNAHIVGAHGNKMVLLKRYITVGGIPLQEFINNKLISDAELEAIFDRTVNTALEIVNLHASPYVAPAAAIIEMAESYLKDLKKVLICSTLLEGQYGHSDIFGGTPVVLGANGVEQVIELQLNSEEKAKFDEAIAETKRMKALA
Sequence of Protein kinase 7 (PK7), Plasmodium falciparum 3D7 (PF3D7_0213400) (Q7YTF7 1-343): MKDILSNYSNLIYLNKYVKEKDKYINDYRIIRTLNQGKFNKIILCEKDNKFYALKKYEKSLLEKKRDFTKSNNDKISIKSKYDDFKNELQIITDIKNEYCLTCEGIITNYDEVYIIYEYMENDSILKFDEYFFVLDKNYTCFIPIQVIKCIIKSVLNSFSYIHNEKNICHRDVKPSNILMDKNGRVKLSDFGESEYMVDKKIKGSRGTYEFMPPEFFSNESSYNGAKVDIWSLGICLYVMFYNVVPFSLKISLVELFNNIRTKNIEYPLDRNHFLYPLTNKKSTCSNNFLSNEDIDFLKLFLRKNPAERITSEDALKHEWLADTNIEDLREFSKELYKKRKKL
Sequence of Plasmodium falciparum protein kinase 6 (PK6, PF3D7_1337100) (Q8IDW1 1-305): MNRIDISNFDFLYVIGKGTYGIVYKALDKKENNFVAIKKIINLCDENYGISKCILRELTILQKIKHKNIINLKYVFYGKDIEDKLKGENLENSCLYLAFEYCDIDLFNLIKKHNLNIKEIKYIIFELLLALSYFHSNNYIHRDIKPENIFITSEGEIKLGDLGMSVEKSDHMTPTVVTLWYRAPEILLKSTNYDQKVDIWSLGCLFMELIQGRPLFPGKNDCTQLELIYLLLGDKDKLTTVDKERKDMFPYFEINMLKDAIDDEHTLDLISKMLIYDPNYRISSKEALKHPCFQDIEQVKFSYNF

With `Cn1cc(C2=C(c3cn(C)c4cc(C(=O)O)ccc34)C(=O)NC2=O)c2ccccc21`, in assay [1], the liver cell % of control came out at 145% and the parasite % of control was 38.3% (inactive). In assay [2], the percent of negative control (+Dex) was 99% (inactive) and the z-score stood at 0.65. In assay [3], the EGFP object count was found to be 2.5 and the EGFP/DsRed ratio was 0.485 (inactive). The fraction signal in [4] is 0.0035 (inactive).
Regarding `CC(C)(O)CCc1cccc(C(=O)c2cnn(-c3ccc(F)cc3)c2N)c1`, in assay [1], the liver cell % of control was 105% and the parasite % of control was 56.9% (inactive). For the same compound, in assay [2], the percent of negative control (+Dex) was 110% (inactive) and the z-score was 0.16. In addition, in assay [3], the EGFP object count stood at 1.5 and the EGFP/DsRed ratio is 0.0442 (inactive). The fraction signal in [4] is 0.0185 (inactive).
As to `O=C1C(c2c[nH]c3ccccc23)=C(c2c[nH]c3ccccc23)C(=O)N1O`, in assay [1], the liver cell % of control is 107% and the parasite % of control was 29% (inactive). In assay [2], the percent of negative control (+Dex) was 94% (inactive) and the z-score is -1.25. Moreover, in assay [3], the EGFP object count came out at 5.5 and the EGFP/DsRed ratio was 0.0849 (inactive). In addition, the fraction signal in [4] is 0.0015 (inactive).
In the case of `CS(=O)(=O)CCc1cccc(C(=O)c2cnn(-c3ccc(F)cc3)c2N)c1`, in assay [1], the liver cell % of control was 95.7% and the parasite % of control was 45.3% (inactive). Further, in assay [2], the percent of negative control (+Dex) was 102% (inactive) and the z-score came out at 1.1. Also, in assay [3], the EGFP object count was 1.5 and the EGFP/DsRed ratio is 0.152 (inactive). Also, the fraction signal in assay [4] is -0.0075 (inactive).
In [1], `COc1ccccc1Oc1nccc(-c2c(-c3ccc(F)cc3)ncn2C2CCNCC2)n1` returned a liver cell % of control of 89.7%. The parasite % of control in [1] is 136% (inactive). In assay [2], the percent of negative control (+Dex) was 104% (inactive). In addition, the z-score in [2] was 0.275; in [5] it was 0.105 (inactive); in assay [6], 0.324 (inactive); in [7] (setting [16]), -0.339 (inactive); in assay [7] (setting [17]) it was -0.367. Further, the fraction signal in assay [4] is 0.001 (inactive).
`Cn1cc(C2=C(c3cccc(N)c3)C(=O)NC2=O)c2ccccc21`: in [1], the liver cell % of control was determined as 102% and the parasite % of control is 14.9% (inactive). Besides, in [2], the percent of negative control (+Dex) was 124% (active) and the z-score is -1.23. In assay [3], the EGFP object count came out at 23.5 and the EGFP/DsRed ratio was 0.303 (inactive). For the same compound, the fraction signal in [4] was -0.005 (inactive).
Regarding `COc1cccc2c1c(C1=C(c3cn(C)c4ccccc34)C(=O)NC1=O)cn2C`, in assay [1], the liver cell % of control was found to be 85.8% and the parasite % of control was 34.6% (inactive). Moreover, in [2], the percent of negative control (+Dex) is 103% (inactive) and the z-score is 0.84. Moreover, in assay [3], the EGFP object count came to 12.5 and the EGFP/DsRed ratio is 0.282 (inactive). Moreover, the fraction signal in [4] was -0.0155 (inactive).
In [1], `O=C(O)c1ccc(Oc2nccc(-c3c(-c4ccc(F)cc4)ncn3C3CCNCC3)n2)cc1` yielded a liver cell % of control of 104%. The parasite % of control in [1] was 117% (inactive). Moreover, the percent of negative control (+Dex) in [2] is 97% (inactive). Further, the z-score in [2] is -0.04; in assay [5] it was -0.625 (inactive); in assay [6], 0.424 (inactive); in [7] (setting [16]), -0.0801 (inactive); in [7] (setting [17]) it was -0.396. Further, in assay [4], the fraction signal was 0.0015 (inactive).
Turning to `CS(=O)(=O)CCNCc1ccc(-c2ccc3ncnc(Nc4ccc(OCc5ccccc5)c(Cl)c4)c3c2)o1`, the growth inhibition is 76% (active) in assay [8] and 101% (active) in assay [11]. The inhibition (usually the drop in the measured response relative to a control, in per cent) in assay [9] was 4% (inactive); in assay [10] it was -7% (inactive). The liver cell % of control in [1] was determined as 113%. Besides, the parasite % of control in assay [1] is 73.2% (inactive). In addition, in assay [2], the percent of negative control (+Dex) was 73.5% (inactive). The z-score is -1.31 in assay [2]; -0.785 (inactive) in [5]; 2.12 (inactive) in assay [6]; -0.588 (inactive) in assay [7] (setting [16]); -0.304 in assay [7] (setting [17]). For the same compound, in [4], the fraction signal was -0.0085 (inactive). In addition, the outcome in [12], in assay [13], in assay [14] and in assay [15] was inactive.
